Assay outcomes from PubChem.
IL1B secr inh: qHTS for Inhibitors of Inflammasome Signaling: IL-1-beta AlphaLISA Primary Screen; THP-1 LPS/ATP IL-1B secretion, AlphaLISA, 16 h; stronger effect = lower value; activity change, % at 57.5 µM; 360,000 tested, 4.7% active; in the data active = activity change below about -50%; inconclusive = mostly about -30% to -49%
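THP-1 cells pretreated 1 hr with compounds (up to 57.5 uM final), then stimulated with LPS (250 ng/mL final) plus ATP (1.25 mM final); secreted IL-1B measured by AlphaLISA after 16 hr, decreased signal indicating inhibition.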
uPA surface inh: qHTS for Inhibitors of Cell Surface uPA Generation. Potency, µM (highest dose often 38.3 µM), for inactives: at the highest dose activity change, negative = inhibition, usual class: inhibitors. AID 540303, 2011. 330,000 tested, 0.31% active. cell surface uPA generation assay, qHTS; active = well fitted inhibition curve with a large enough effect; inconclusive = small, poorly fitted or top-dose-only effect; inactive = no such curve, though single readings can be large or run the other way; tested in mouse RAW 264.7 cells; also: potency is read from the fitted curve at half-maximal effect; nearly all actives have a fitted effect of over 55% in size
DT40 TDP1 CPT: qHTS for Inhibitors of human tyrosyl-DNA phosphodiesterase 1 (TDP1): qHTS in cells in presence of CPT | chicken DT40 Tdp1-/-;hTDP1 cells + 20 nM CPT, ATP luminescence, 48 h | Potency, µM (titrated, usually from 46.2 µM), for the others: at the top dose activity change, negative = growth inhibition, most hits filed as inhibitors | 420,000 tested, 12% active; also: potency is read from the fitted curve at half-maximal effect; nearly all actives have a fitted effect of over 55% in size
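Cell growth measured by CellTiter-Glo luminescence after a minimum 48 h, 37 C compound exposure with 20 nM CPT in Tdp1-knockout DT40 cells stably expressing hTDP1, seeded 400/well; qHTS titration format.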
HT1080 IDH1KD tx: qHTS for induction of synthetic lethality in tumor cells producing 2HG: qHTS for the HT-1080-IDH1KD cell line; HT-1080 IDH1 knockdown viability, ATP luminescence, 48 h; Potency, µM (titrated, usually from 46.1 µM), for the others: top-dose activity, negative = toxicity, actives largely listed as cytotoxic; 360,000 tested, 2% active; AID 686971, 2013;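 also: potency is read from the fitted curve at half-maximal effect; 0% = DMSO wells and -100% = cell-free medium wells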
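Viability of IDH1-knockdown HT-1080 fibrosarcoma cells was assessed by CellTiter-Glo after 48 h at 37 °C with titrated compound; concentration-effect curves were classified by fit quality and response size.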
HT1080-NT tox: qHTS for induction of synthetic lethality in tumor cells producing 2HG: qHTS for the HT-1080-NT fibrosarcoma cell line | HT-1080-NT fibrosarcoma viability, CellTiter-Glo ATP luminescence, 48 h | Potency, µM (titrated, usually from 46.1 µM), for the others: at the top dose activity, negative = less viability, most hits filed as cytotoxic | 360,000 tested, 1.6% active;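 also: NT is the 2HG producing partner of a matched IDH1 knockdown line; potency is read from the fitted curve at half-maximal effect; 0% = DMSO-treated cells and -100% = media-only wells without cells; nearly all actives have a fitted effect of over 55% in size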
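Fibrosarcoma NT cells, 750 per well in 5% FBS RPMI, were exposed to compound for 48 hours. Viability: CellTiter-Glo luminescence.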
DT40 TDP1 no CPT: qHTS for Inhibitors of human tyrosyl-DNA phosphodiesterase 1 (TDP1): qHTS in cells in absence of CPT. DT40 Tdp1-/- hTDP1 cells, no CPT, ATP luminescence, 48 h. Potency, µM (top dose mostly 46.2 µM), for inactives: top-dose activity change, negative = growth inhibition, most hits filed as inhibitors. AID 686978, 2013. 420,000 tested, 15% active; also: potency is read from the fitted curve at half-maximal effect; nearly all actives have a fitted effect of over 55% in size
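Camptothecin absent (DMSO only). Human TDP1-complemented DT40 knockout cells, 400 cells/well, 37 °C for minimum 48 hr; ATP measured via CellTiter-Glo, 30 min dark incubation, luminescence.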
* marks the source's active call; other numbers are inactive results; [ ] = another dose, or the depositor's remark. Most compounds without a hit are left out; they make up all but 19% or so of the library. Unless noted, calls follow the shape of the dose curve; as a rule, active = well fitted curve in the direction sought with a large enough effect; inconclusive = small, poorly fitted or top-dose-only effect, or another doubt; inactive = no such curve, though single readings can be large; an effect the other way counts as inactive or inconclusive. Unless noted, % is scaled to controls: 0 for no effect and ±100 for the full control effect.

Results for CCOC(=O)c1cccc(NC(=O)CCc2c(C)nn(-c3ccc(N4CCOCC4)nn3)c2C)c1 ?
DT40 TDP1 CPT: 29µM*; DT40 TDP1 no CPT: inconclusive

Results for COc1cccc(CN(Cc2ccco2)S(=O)(=O)c2ccc(S(=O)(=O)NCc3ccccc3)cc2)c1OC ?
IL1B secr inh: -16; DT40 TDP1 CPT: 29µM*; HT1080 IDH1KD tx: -11%; HT1080-NT tox: 1%; DT40 TDP1 no CPT: inconclusive

How did Cc1ccc(NC(=O)C2CCCN(S(=O)(=O)c3cn(C(C)C)cn3)C2)c(C)c1 (centres undefined) do in these assays?
DT40 TDP1 CPT: -19%; DT40 TDP1 no CPT: -6%

What do the screens show for `CC1Cc2ccccc2N1Cc1cc(=O)c(OCC(=O)Nc2ccccc2)co1` (centres undefined)?
IL1B secr inh: -6; uPA surface inh: 2%; DT40 TDP1 CPT: inconclusive; HT1080 IDH1KD tx: -1%; HT1080-NT tox: -9%; DT40 TDP1 no CPT: inconclusive

How did CCOC(=O)C1CCCN(C(=O)c2ccc(NC(=O)c3nsc4ccccc34)cc2)C1 (centres undefined) do in these assays?
DT40 TDP1 CPT: inconclusive; DT40 TDP1 no CPT: 16µM*

What do the screens show for `Cc1ccc(CN2CCSc3ccc(C(=O)Nc4ccc(F)cc4F)cc32)cc1`?
DT40 TDP1 CPT: 16µM*; DT40 TDP1 no CPT: inconclusive

What do the screens show for `Cc1cccc(C)c1NC(=O)c1cc(S(=O)(=O)N2CCCc3ccccc32)ccc1F`?
DT40 TDP1 CPT: 10µM*; DT40 TDP1 no CPT: 4.1µM*

What do the screens show for `COc1ccc(-n2c(C)nc3c(cnn3-c3ccc(Cl)cc3)c2=O)cc1`?
IL1B secr inh: -13; uPA surface inh: -8%; DT40 TDP1 CPT: inconclusive; HT1080 IDH1KD tx: inconclusive; HT1080-NT tox: -24%; DT40 TDP1 no CPT: inconclusive

What do the screens show for `CS(=O)(=O)NCc1nnc(SCc2ccc(C(F)(F)F)cc2)o1`?
IL1B secr inh: 11; uPA surface inh: 1%; DT40 TDP1 CPT: 10%; HT1080 IDH1KD tx: 18%; HT1080-NT tox: 11%; DT40 TDP1 no CPT: 0%

Results for O=C(Nc1ccn(C2CCC(CO)O2)c(=O)n1)c1ccccc1 (centres undefined) ?
IL1B secr inh: -13; DT40 TDP1 CPT: -4%; HT1080 IDH1KD tx: inconclusive; HT1080-NT tox: 16%; DT40 TDP1 no CPT: 6%

What do the screens show for `CCN(C[C@H]1N[C@@](Cc2ccccc2)(C(=O)OC)[C@H]2C(=O)N(Cc3ccccc3)C(=O)[C@@H]12)C(=O)Nc1ccc(C(F)(F)F)cc1`?
IL1B secr inh: inconclusive; uPA surface inh: inconclusive; DT40 TDP1 CPT: 2.6µM*; HT1080 IDH1KD tx: -20%; HT1080-NT tox: -22%; DT40 TDP1 no CPT: 3.7µM*

What do the screens show for `Cc1ccc2nc(SC(C)C(=O)Nc3cccc([N+](=O)[O-])c3)[nH]c2c1` (centres undefined)?
IL1B secr inh: -73*; uPA surface inh: 0%; DT40 TDP1 CPT: inconclusive; HT1080 IDH1KD tx: -8%; HT1080-NT tox: -6%; DT40 TDP1 no CPT: inconclusive

Results for FC(F)(F)c1cnc(-c2cc3c(c(OCC4CCCO4)c2)OCCN(Cc2cccn2-c2nccs2)C3)c(Cl)c1 (centres undefined) ?
DT40 TDP1 CPT: 15%[9.04 µM]; DT40 TDP1 no CPT: -7%

Results for CC(C)(C)OC(=O)NCCCC[C@H](NC(=O)c1[nH]cnc1C(=O)Nc1ccc(CNC(=O)OC(C)(C)C)cc1)C(=O)OC(C)(C)C ?
IL1B secr inh: 0; uPA surface inh: -3%; DT40 TDP1 CPT: 5.8µM*; HT1080 IDH1KD tx: inconclusive; HT1080-NT tox: inconclusive; DT40 TDP1 no CPT: 4.6µM*

What do the screens show for `COCCNC(=O)Cc1c(C)c2c(cc(C)c3c(C(C)(C)C)coc32)oc1=O`?
IL1B secr inh: -24; uPA surface inh: -13%; DT40 TDP1 CPT: 9.2µM*; HT1080 IDH1KD tx: 8.2µM*; HT1080-NT tox: 6.5µM*; DT40 TDP1 no CPT: 15µM*

How did CC1(CC(=O)N/N=C/c2cc([N+](=O)[O-])c(O)cc2O)OCCO1 do in these assays?
IL1B secr inh: 46; uPA surface inh: 6%; DT40 TDP1 CPT: inconclusive; HT1080 IDH1KD tx: -18%; HT1080-NT tox: -3%; DT40 TDP1 no CPT: inconclusive

How did CC(=O)c1c(C)[nH]c(C(=O)COc2cc(C)cc(C)c2)c1C do in these assays?
IL1B secr inh: -10; DT40 TDP1 CPT: inconclusive; HT1080 IDH1KD tx: inconclusive; HT1080-NT tox: 0%; DT40 TDP1 no CPT: 16µM*

How did CCC1(c2ccc(F)cc2)NC(=O)N(CC(=O)c2cc(C)n(C3CC3)c2C)C1=O (centres undefined) do in these assays?
IL1B secr inh: 9; uPA surface inh: -1%; DT40 TDP1 CPT: inconclusive; HT1080 IDH1KD tx: 6%; HT1080-NT tox: 2%; DT40 TDP1 no CPT: inconclusive

How did CCN(CC)C(=O)c1cccc(NC(=O)CCc2nc3sc4c(c3c(=O)[nH]2)CCCC4)c1 do in these assays?
IL1B secr inh: -16; uPA surface inh: -4%; DT40 TDP1 CPT: inconclusive; HT1080 IDH1KD tx: -4%; HT1080-NT tox: -4%; DT40 TDP1 no CPT: inconclusive

What do the screens show for `NCCCC[C@H]1CNC(=S)N1CCc1cc(C(F)(F)F)cc(C(F)(F)F)c1`?
IL1B secr inh: -51*; uPA surface inh: -2%; DT40 TDP1 CPT: inconclusive; HT1080 IDH1KD tx: -13%; HT1080-NT tox: -20%; DT40 TDP1 no CPT: inconclusive

Results for CS(=O)(=O)c1ccc(Cl)c(NC(=O)CSc2n[nH]c(-c3cccs3)n2)c1 ?
IL1B secr inh: 23; uPA surface inh: -8%; DT40 TDP1 CPT: -21%; HT1080 IDH1KD tx: -4%; HT1080-NT tox: -28%; DT40 TDP1 no CPT: inconclusive

Results for CC1CN(C(=O)CCC(=O)NCc2ccccc2Cl)c2ccccc2S1 (centres undefined) ?
IL1B secr inh: -11; uPA surface inh: -10%; DT40 TDP1 CPT: -26%; HT1080 IDH1KD tx: -8%; HT1080-NT tox: 0%; DT40 TDP1 no CPT: -20%

What do the screens show for `COc1ccc(NS(=O)(=O)c2ccc(Cl)c(NC(=O)c3ccccc3F)c2)cc1`?
IL1B secr inh: -7; uPA surface inh: -3%; DT40 TDP1 CPT: inconclusive; HT1080 IDH1KD tx: -2%; HT1080-NT tox: -11%; DT40 TDP1 no CPT: inconclusive

Results for CC1CCCC(C)N1C(=O)CSc1nc2c(c(=O)n(C)c(=O)n2C)n1C (centres undefined) ?
IL1B secr inh: 8; uPA surface inh: 1%; DT40 TDP1 CPT: 2%; HT1080 IDH1KD tx: 12%; HT1080-NT tox: 16%; DT40 TDP1 no CPT: -17%
